Assay results published in the supplement of paper PMC10105736.
± gives the standard deviation of the averaged measurements.

Assays:
Test in all cases: MAPPIT interaction score (arbitrary units); higher = stronger binary interaction signal, active = hit call of the paper;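 active = MAPPIT score above the 99th percentile of random reference set scores in the same batch; inactive = at or below it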
Cnb = settings: pair source set: Lit-BM-16
Cdc5 = settings: MAPPIT configuration: N-N; pair source set: DPIM
Coprox = settings: MAPPIT configuration: N-N; pair source set: RRS
CSN4 = settings: MAPPIT configuration: N-C; pair source set: Lit-BM-16
Cog6 = settings: MAPPIT configuration: N-N; pair source set: Finley_Y2H
Caper = settings: MAPPIT configuration: N-N; pair source set: DPIM
Cp190 = settings: MAPPIT configuration: N-N; pair source set: Lit-BM-16
mod(mdg4) = settings: pair source set: Lit-BM-16
CkIIalpha-i3 = settings: MAPPIT configuration: N-C; pair source set: screen_3
Cdc50 = settings: MAPPIT configuration: N-N; pair source set: DPIM
Caf1-55 = settings: pair source set: Lit-BM-16
Rph = settings: MAPPIT configuration: N-C; pair source set: RRS
Cda5 = settings: MAPPIT configuration: N-N; pair source set: Lit-BS-16
Cpr56F = settings: MAPPIT configuration: N-N; pair source set: Finley_Y2H
Cdlc2 = settings: MAPPIT configuration: N-N; pair source set: Finley_Y2H
Chd64 = settings: MAPPIT configuration: N-N; pair source set: RRS
CanA1 = settings: MAPPIT configuration: N-N; pair source set: Lit-BS-16
Cpr47Eg = settings: MAPPIT configuration: N-N; pair source set: Lit-BM-16
RpS13 = settings: pair source set: Lit-BM-16
Sas-6 = settings: pair source set: Lit-BM-16
cnn = settings: pair source set: Lit-BM-16
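Also: HEK293T cells with Epo stimulation, STAT-responsive firefly luciferase reporter, fold induction versus unstimulated cells divided by the larger fold induction of two negative controls lacking either bait or prey.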

B1: Cpr47Eg (protein)
chain: MKFFIAFACLLAVALANEDANVLRAEQQVNVDGFAYAVELDNSVNVQQKGDLNGEEWVVKGSQSWTSPENVPVSIQYIADANGYQVVSANPPLPTPPPIPEAIQRSLEYIAAHPPSQ
- MAPPIT interaction score (Cnb; MAPPIT configuration: N-C): 1.11 (inactive)
- MAPPIT interaction score (Cnb; MAPPIT configuration: N-N): -0.0471 (inactive)

B2: LTV1 (protein)
chain: MVKGKKPYIDRKKAVTFHLVHRSQHDPLVTDENAPQRVLLEAAARQQKPKDPEPPTDPAQRQEELKKFGIHFDDDYDYMQHLKKRENDVVWEFMENPNQARKQKVQDSEKPGPAPKLMLPSSVFASEFEESEGMLNKAAPQTLRLDWDPDVVAALDSDCENEELEDDFVIQAMAEGDSDDEEWDDEDGEEQSDMDFDSDDLNEDENEDELMDRLAPLMRERRFDDEEVKSRFTEYSMSSSVIRRNEQLSLLDDRFEKFYATYDDPELGDLALEDIEGNWHQKHPVVMQCFQEFKKKDKGIEYNKEWDRERIEKYRNVVEGEEDPTEELVEYEVDDPKQKKWDCESILSTYSNIYNHPKVIDEPRRSRRSSASTNPAPIQIDPKTGLPTNVLRGGVDGQLTAKALANLADESPAATGPKSLCAKSVLSTLSVLSIRPKDETHEEKKERKRLLKDYRNERRIEKKANTEAFKEEKKRQTHVKINQRTNQQGASIV
- MAPPIT interaction score (Cdc5): 1.03 (inactive)

B3: Ilp6 (protein)
chain: MVLKVPTSKVLLVLATLFAVAAMISSWMPQVAASPLAPTEYEQRRMMCSTGLSDVIQKICVSGTVALGDVFPNSFGKRRKRDLQNVTDLCCKSGGCTYRELLQYCKG
- MAPPIT interaction score (Coprox): -0.378 (inactive)

B4: CSN7 (protein)
chain: MTQDMLLGNEEPSKSKETFLEKFCVLAKSSTGAALLDVIRQALEAPNVFVFGELLAEPSVLQLKDGPDSKHFETLNLFAYGTYKEYRAQPEKFIELTPAMQKKLQHLTIVSLAIKAKSIPYALLLSELEIDNVRHLEDIIIEAIYADIIHGKLFQNTRILEVDYAQGRDIPPGYTGQIVETLQAWVNSCDSVSNCIEMQIKYANAEKSKRLINKERVEQDLINLKKVLKSQTSDSDESMQIDTHGPGTSGGLGQSELRKKPSKLRNPRSAAVGLKFSK
- MAPPIT interaction score (CSN4): 1.74 (inactive)
- MAPPIT interaction score (Cog6): -0.342 (inactive)

B5: RpS13 (protein)
chain: MGRMHAPGKGISQSALPYRRTVPSWLKLNADDVKEQIKKLGKKGLTPSKIGIILRDSHGVAQVRFVNGNKILRIMKSVGLKPDIPEDLYHMIKKAVAIRKHLERNRKDKDGKFRLILVESRIHRLARYYKTKSVLPPNWKYESSTASALVA
- MAPPIT interaction score (Cnb; MAPPIT configuration: N-N): 0.219 (inactive)

B6: Npc2a (protein)
chain: MLRYAVIACAALVVFAGALEFSDCGSKTGKFTRVAIEGCDTTKAECILKRNTTVSFSIDFALAEEATAVKTVVHGKVLGIEMPFPLANPDACVDSGLKCPLEKDESYRYTATLPVLRSYPKVSVLVKWELQDQDGADIICVEIPAKIQ
- MAPPIT interaction score (Caper): -0.361 (inactive)

B7: su(Hw) (protein)
chain: MSASKEGKEKKGKLLGVENISPPKDKRPATRMKLLNDVGAGEDSEASTTTTTSRTPSNKQEKRGSVAGSRIKILNEEILGTPKTEKRGATKSTAPAASTVKILNEKKTPSATVTAVETTKIKTSPSKRKKMEHYVLQAVKSENTKADTTVTVVTEEDDTIDFILADDEEVVPGRIENNNGQEIVVTEDDEDLGEDGDEDGEDSSGKGNSSQTKIKEIVEHVCGKCYKTFRRVQSLKKHLEFCRYDSGYHLRKADMLKNLEKIEKDAVVMEKKDICFCCSESYDTFHLGHINCPDCPKSFKTQTSYERHIFITHSEFSDFPCSICNANLRSEALLALHEEQHKSRGKPYACKICGKDFTRSYHLKRHQKYSSCSSNETDTMSCKVCDRVFYRLDNLRSHLKQHLGTQVVKKPEYMCHTCKNCFYSLSTLNIHIRTHTGEKPFDCDLCDKKFSALVALKKHRRYHTGEKPYSCTVCNQAFAVKEVLNRHMKRHTGERPHKCDECGKSFIQATQLRTHSKTHIRPFPCEQCDEKFKTEKQLERHVKTHSRTKRPVFSCAECKRNFRTPALLKEHMDEGKHSPKQQRSSMRSAVKIMERTDCAICDKNFDSSDTLRRHIRTVHECDPDDIFGVEPHPSKRAKKDIESEEVVPVALNTSAGSLISSQTDGNGVVVREFLVDEGDGAAQTITLENETYTILPLDGAIEGEQLTDEAGVKPEAKKEEAQVSPVVKKEQRKSLAASLAAAIADNLEESCSEDDFSGEILTEEDIKLKENVGKLIDMLVDPPILKKYGWPNAPEETVLCKVIENCGHDLTKGGENYAELDYGSRMREYCKLLFTVVIHNDSIKSLLNNFPIDDVIEYVLGDEDQDEGGLDKDNESHSGDEEAVSVTGETKTNEIREKPEKKEVSAKSEKKEIVGKAVDKDNSEEVVRENKKKPVGEQEKA
- MAPPIT interaction score (Cp190): 0.105 (inactive)
- MAPPIT interaction score (mod(mdg4); MAPPIT configuration: N-C): 2.52 (inactive)
- MAPPIT interaction score (mod(mdg4); MAPPIT configuration: N-N): 0.317 (inactive)

B8: Timp (protein)
chain: MDLRKHLGLLTLLLVAVFAFYGRPADACSCMPSHPQTHFAQADYVVQLRVLRKSDTIEPGRTTYKVHIKRTYKATSEARRMLRDGRLSTPQDDAMCGINLDLGKVYIVAGRMPTLNICSYYKEYTRMTITERHGFSGGYAKATNCTVTPCFGERCFKGRNYADTCKWSPFGKCETNYSACMPHKVQTVNGVISRCRWRRTQLYRKCMSNP
- MAPPIT interaction score (CkIIalpha-i3): 0.0292 (inactive)

B9: CaBP1 (protein)
chain: MRQLASILLLAFVVGSVSAFYSPSDGVVELTPSNFDREVLKDDAIWVVEFYAPWCGHCQSLVPEYKKLAKALKGVVKVGSVNADADSTLSGQFGVRGFPTIKIFGANKKSPTDYNGQRTAKAIAEAALAEVKKKVQGVLGGGGGSSSGGSGSSSGDDVIELTEDNFDKLVLNSDDIWLVEFFAPWCGHCKNLAPEWAKAAKELKGKVKLGALDATAHQSKAAEYNVRGYPTIKFFPAGSKRASDAQEYDGGRTASDIVSWASDKHVANVPAPELIEIINESTFETACEGKPLCVVSVLPHILDCDAKCRNKFLDTLRTLGEKFKQKQWGWAWAEGGQQLALEESLEVGGFGYPAMAVVNFKKMKFSVLKGSFSKDGINEFLRDISYGRGHTAPVRGAKKPAIVSVDPWDGKDGQLPTEEDIDLSDIDLDKDEL
- MAPPIT interaction score (Cdc50): 0.0074 (inactive)

B10: Caf1-55 (protein)
chain: MVDRSDNAAESFDDAVEERVINEEYKIWKKNTPFLYDLVMTHALEWPSLTAQWLPDVTKQDGKDYSVHRLILGTHTSDEQNHLLIASVQLPSEDAQFDGSHYDNEKGEFGGFGSVCGKIEIEIKINHEGEVNRARYMPQNACVIATKTPSSDVLVFDYTKHPSKPEPSGECQPDLRLRGHQKEGYGLSWNPNLNGYLLSASDDHTICLWDINATPKEHRVIDAKNIFTGHTAVVEDVAWHLLHESLFGSVADDQKLMIWDTRNNNTSKPSHTVDAHTAEVNCLSFNPYSEFILATGSADKTVALWDLRNLKLKLHSFESHKDEIFQVQWSPHNETILASSGTDRRLHVWDLSKIGEEQSTEDAEDGPPELLFIHGGHTAKISDFSWNPNEPWIICSVSEDNIMQVWQMAENVYNDEEPEIPASELETNTA
- MAPPIT interaction score (Caf1-55; MAPPIT configuration: N-C): 2.19 (inactive)
- MAPPIT interaction score (Caf1-55; MAPPIT configuration: N-N): 1.84 ± 0.68
- MAPPIT interaction score (Rph): 2.27 (inactive)

B11: Cp36 (protein)
chain: MQLGLWFGILAIAATPLVSANYGPAGGHGHGHGHGQYLSGPNAGLEEYVNVASGGNQQAANQIASQAEIQPTPEEARRLGRVQAQLQALNADPNYQKLKNSEDIAESLAETNLASNIRQGKIKVVSPQFVDQHLFRSLLVPSGHNNHQVIATQPLPPIIVHQPGAPPAHVNSGPPTVVRGNPVIYKIKPSVIYQQEVINKVPTPLSLNPVYVKVYKPGKKIEAPLAPVVAPVYSQPREYSQPQGYGSAGAASSAAGAASSADGNAYGNEAPLYNSPAPYGQPNY
- MAPPIT interaction score (Cda5): 0.061 (inactive)

B12: Uro (protein)
chain: MFATPLRQPAAANHQTPKNSAGMDEHGKPYQYEITDHGYGKDAVKVLHVSRNGPVHAIQEFEVGTHLKLYSKKDYYQGNNSDIVATDSQKNTVYLLAKKHGIESPEKFALLLARHFINKYSHVEEAHVHVEAYPWQRVCQEETRTNVNGKCENGVQGNCDFSSIDNRSLHNHAFIFTPTALHYCDVVIRRTDPKQTVITGIKGLRVLKTTQSSFVNFVNDEFRSLPDQYDRIFSTVVDCSWEYSDTENLDFLRAWQTVKNIIIRNFAGDPQVGVSSPSVQHTLYLSERQVLDVLPQVSVISMTMPNKHYFNFDTKPFQKIAPGDNNEVFIPVDKPHGTIYAQLARKNINSHL
- MAPPIT interaction score (Cpr56F): -0.112 (inactive)

B13: Acp62F (protein)
chain: MTDMWSLKICACLGLLLLFKPIDSMGWQGPKVDCTANGTQTECPVACPETCEYSGNGPCVKMCGAPCVCKPGYVINERIPACVLRSDCPKDVVRKEDMLLGVSNFKCFSRNYNCS
- MAPPIT interaction score (Cdlc2): 2.6 (inactive)

B14: GstS1 (protein)
chain: MADEAQAPPAEGAPPAEGEAPPPAEGAEGAVEGGEAAPPAEPAEPIKHSYTLFYFNVKALAEPLRYLFAYGNQEYEDVRVTRDEWPALKPTMPMGQMPVLEVDGKRVHQSISMARFLAKTVGLCGATPWEDLQIDIVVDTINDFRLKIAVVSYEPEDEIKEKKLVTLNAEVIPFYLEKLEQTVKDNDGHLALGKLTWADVYFAGITDYMNYMVKRDLLEPYPALRGVVDAVNALEPIKAWIEKRPVTEV
- MAPPIT interaction score (Chd64): 0.058 (inactive)

B15: CanB (protein)
chain: MGNETSLPMDMCSNFDADEIRRLGKRFRKLDLDNSGALSIDEFMSLPELQQNPLVQRVIDIFDADGNGEVDFKEFIQGVSQFSVRGDKLSKLRFAFRIYDMDNDGYISNGELFQVLKMMVGNNLKDTQLQQIVDKTICFADKDEDGKISFDEFCSVVGNTDIHKKMVVDV
- MAPPIT interaction score (CanA1): -0.226 (inactive)

B16: Cnb (protein)
chain: B15 chain
- MAPPIT interaction score (Cpr47Eg): 0.368 (inactive)
- MAPPIT interaction score (RpS13; MAPPIT configuration: N-C): 0.361 (inactive)
- MAPPIT interaction score (RpS13; MAPPIT configuration: N-N): -0.0673 (inactive)
- MAPPIT interaction score (Sas-6; MAPPIT configuration: N-C): 0.335 (inactive)
- MAPPIT interaction score (Sas-6; MAPPIT configuration: N-N): -0.212 (inactive)
- MAPPIT interaction score (cnn; MAPPIT configuration: N-C): -0.173 (inactive)
- MAPPIT interaction score (cnn; MAPPIT configuration: N-N): 0.273 (inactive)
